PubChem BioAssay (NCI)
The panel holds about 83,000 compounds, 20% with a hit somewhere; the sample as a whole holds those more often.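 Assay: single dose, 48 h. Readout: percent growth (0 = no net growth; negative = cell death). Active: <10.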 Values without a mark were called inactive. The source made the active and inactive calls.

Columns and labels:
Assay in all cases: NCI-60 one-dose screen, 48 h (100 = growth as untreated, 0 = no growth, -100 = all killed)
Conditions in all cases: 10 µM unless noted
NCI-H23 lung = test system: NCI-H23 lung
NCI-H226 lung = test system: NCI-H226 lung
NCI-H322M lung = test system: NCI-H322M lung
HOP-62 NSCLC = test system: HOP-62 NSCLC
NCI-H460 lung = test system: NCI-H460 lung
HOP-92 NSCLC = test system: HOP-92 NSCLC
NCI-H522 lung = test system: NCI-H522 lung
A549/ATCC NSCLC = test system: A549/ATCC NSCLC
786-0 renal = test system: 786-0 renal
COLO 205 colon = test system: COLO 205 colon
DU-145 prostate = test system: DU-145 prostate
K-562 leukemia = test system: K-562 leukemia
MDA-MB-231 breast = test system: MDA-MB-231 breast
RXF 393 renal = test system: RXF 393 renal
SF-268 CNS = test system: SF-268 CNS
SF-295 CNS = test system: SF-295 CNS
SF-539 CNS = test system: SF-539 CNS
UACC-257 melanoma = test system: UACC-257 melanoma
M14 melanoma = test system: M14 melanoma

Row | Compound | growth (NCI-H23 lung) | growth (NCI-H226 lung) [%] | growth (NCI-H322M lung) | growth (HOP-62 NSCLC) [%] | growth (NCI-H460 lung) | growth (HOP-92 NSCLC) [%] | growth (NCI-H522 lung) | growth (A549/ATCC NSCLC) | growth (786-0 renal) | growth (COLO 205 colon) | growth (DU-145 prostate) [%] | growth (K-562 leukemia) | growth (MDA-MB-231 breast) | growth (RXF 393 renal) | growth (SF-268 CNS) [%] | growth (SF-295 CNS) [%] | growth (SF-539 CNS) [%] | growth (UACC-257 melanoma) | growth (M14 melanoma)
1 | Cn1cc(-c2nc(-c3cn(C)c4ncccc34)cs2)c2ccccc21 | 43.6% | 66.9 | 58.5% | 36.1 | 16.7% | 75.3 | -1.88% (active) | 38.8% | 39.3% | 32.8% | 58.9 | 12.6% | 48.6% | 35.5% | 45.4 | 20.7 | 27.6 | 60.6% | 8.62% (active)
2 | CC1=CC(=O)N(c2cccc3c(N4C(=O)C=C(C)C4=O)cccc23)C1=O | 79.4% | 100 | 102% | 100 | 113% | 78.6 | -74.6% (active) | 96.5% | 96.3% | -45.6% (active) | 72.3 | 6.92% (active) | 107% | -10.7% (active) | 106 | 121 | 32.7 | 82.4% | 96.2%
3 | Cn1cc(-c2csc(-c3cn(C(=O)OC(C)(C)C)c4ccccc34)n2)c2cccnc21 | 70.4% | 91.4 | 103% | 73.7 | 60.7% | 57.1 | -8.18% (active) | 52.9% | 76.6% | 64.8% | 92.7 | 23.3% | 65.4% | 80.1% | 81.6 | 48.2 | 71.4 | 82.9% | 54.8%
4 | O=C(N/N=C\c1c(O)ccc2ccccc12)C1CC1 | 36.4% | 79.6 | 33.7% | 55.8 | 32.9% | 43.1 | 11.6% | 58.4% | 49.6% | 96.3% | 69.1 | 34% | 38.5% | 50.4% | 42.3 | 30 | 33.2 | 11.2% | 39.9%
5 | Oc1ccccc1/C=N\NC(=S)Nc1ccc(F)cc1 | 30.4% | 25.7 | 30.1% | 36.5 | 4.08% (active) | 46.4 | 21.4% | 22.1% | 16.6% | 50.3% | 30.4 | 14.9% | 49% | 20.1% | 27.8 | 11.6 | 23.9 | 15.4% | -30.4% (active)
6 | Cc1ccc2[nH]cc(-c3nc(-c4cn(C)c5ncccc45)cs3)c2c1 | 74.7% | 74.2 | 101% | 105 | 91.4% | 74.6 | 86.5% | 75.5% | 91.3% | 97.9% | 97.7 | 59.4% | 83.4% | 100% | 97 | 77.9 | 93.8 | 94% | 80%
7 | C/C(=N\NC(=O)C(C)SC(C)C(=O)N/N=C(\C)c1cccnc1)c1cccnc1 (configuration not stated) | 103% | 106 | 104% | 106 | 104% | 114 | 77.4% | 108% | 115% | 107% | 111 | 91.9% | 109% | 130% | 108 | 116 | 104 | 113% | 111%
8 | COc1cnc2c(c1)C(=O)c1c-2n(CCCN2CCN(CCO)CC2)c(=O)c2cc([N+](=O)[O-])ccc12 | -40.2% (active) | 64 | -20.4% (active) | 39.8 | -75.7% (active) | 76.9 | 38.3% | -88.9% (active) | -85.4% (active) | 62% | 43.3 | -26.6% (active) | -35.8% (active) | 74.3% | 31 | 29.2 | 57.5 | – | 18.2%
9 | O=C(/C=C/c1cccc(O)c1)c1ccccc1O | 86.8% | 98.2 | 98.4% | 94.4 | 88.2% | 68.6 | -37.3% (active) | 96.6% | 103% | 104% | 83.2 | 80% | 80.3% | 89.9% | 94.2 | 98.6 | 102 | 86.8% | 96.4%
10 | CC1c2ccccc2N(S(=O)(=O)c2ccccc2)C1C (configuration not stated) | 89.4% | 88.4 | 102% | 95.4 | 115% | 86.8 | 76.9% | 92% | 102% | 97.6% | 102 | 34.1% | 91.2% | 88% | 102 | 94.9 | 104 | 93.6% | 77.6%
11 | Clc1ccc2[nH]cc(-c3nc(-c4c[nH]c5ncccc45)cs3)c2c1 | 51.7% | 63 | 59.1% | 54.1 | 19% | 43.5 | 46.5% | 21.7% | 27.6% | 18.3% | 42.1 | 13.1% | 37.9% | 45.5% | 61.7 | 19.4 | 70.5 | 9.88% (active) | 20.1%
12 | COc1c(N)c2c(c([N+](=O)[O-])c1OC)C(=O)OC2 | 120% | 110 | 99.8% | 107 | 113% | 92.3 | 98.6% | 96.1% | 102% | 116% | 116 | 119% | 115% | 112% | 106 | 107 | 104 | 102% | 109%
13 | Cn1cc(-c2nc(-c3c[nH]c4ncccc34)cs2)c2cc(Cl)ccc21 | 69.5% | 81.8 | 47.8% | 86 | 47% | 40.4 | 52.2% | 43% | 46.2% | 80.2% | 54.4 | 9.43% (active) | 55.3% | 63.4% | 65.4 | 24.4 | 71.7 | 56% | 42.2%
14 | C(=C\c1c[nH]c2ccccc12)/c1ccc2ccccc2n1 | 91.3% | 76.5 | 77.5% | 89.6 | 79.7% | 61.3 | 53.8% | 63.3% | 77.8% | 84.4% | 92.7 | 51.9% | 56.4% | 92.1% | 71.4 | 81.4 | 87.9 | 90.2% | 82.2%
15 | S=c1[nH]nc2ccccn12 | 104% | 122 | 105% | 102 | 109% | 100 | 82.3% | 106% | 112% | 118% | 114 | 92.6% | 103% | 119% | 117 | 108 | 99.1 | 108% | 108%
16 | CC(=O)Oc1ccccc1C(=O)/C=C/c1cccc([N+](=O)[O-])c1 | 87.9% | 94.2 | 99.2% | 99.2 | 82.5% | 69.8 | 55.9% | 95.6% | 81.6% | 86.7% | 75 | 28.1% | 85.2% | 60.4% | 62.6 | 68.7 | 80.8 | 103% | 96.4%
17 | CC(=O)O[C@H]1CC[C@@]2(C)[C@@H](CC[C@@H]3[C@@H]2CC(=O)[C@@]2(C)[C@H]3C[C@@H](C3CCCC3=O)[C@@H]2C(C)=O)C1 (some centres not stated) | 107% | 112 | 106% | 100 | 111% | 93.1 | 82.5% | 101% | 105% | 116% | 117 | 105% | 98.8% | 132% | 112 | 112 | 105 | 109% | 97.8%
